eLon inh – inhibitors of E. coli Lon protease, primary screen, biochemical, fluorescence polarization; P0A9M0; purified E. coli Lon protease; inhibition, % at 7.94 µM; 0.42% of 360,000 active; in the data active means inhibition above about 13%, passing the limit was not always enough;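 further: 0% = enzyme with probe and DMSO and 100% = no enzyme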
LANA DNA inh – inhibitors of KSHV C-LANA binding to DNA, primary screen, biochemical, fluorescence polarization, FAM-LBS DNA, MBP-C-LANA, single point. Kaposi's sarcoma herpesvirus LANA C-terminal domain (residues 932-1162) DNA binding. inhibition, % at 9 µM. 0.078% of 340,000 active. AID 504423, 2011;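 active means highest replicate inhibition at or above 60% at 9 µM, even if other replicates fall short; inactive means all replicates below 60% inhibition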;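 further: 0% = neutral control wells and 100% = 4 µM acridine orange control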
Keap1 Nrf2 FP – Keap1-Nrf2 protein-protein interaction inhibitors, primary screen, biochemical, fluorescence polarization, single point | Keap1 Kelch-Nrf2 peptide fluorescence polarization, 1536-well | inhibition, % at 9.4 µM | AID 504523, 2011 | 0.15% of 340,000 active; in the data active means inhibition above about 12%;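 further: human Keap1 Kelch domain with fluorescein labeled Nrf2 9mer peptide probe; 0% = neutral control wells and 100% = peptide positive control; higher means more block of Keap1 binding to Nrf2 peptide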
Target sequence (Q14145 whole entry, looked up, the tested form may be a part): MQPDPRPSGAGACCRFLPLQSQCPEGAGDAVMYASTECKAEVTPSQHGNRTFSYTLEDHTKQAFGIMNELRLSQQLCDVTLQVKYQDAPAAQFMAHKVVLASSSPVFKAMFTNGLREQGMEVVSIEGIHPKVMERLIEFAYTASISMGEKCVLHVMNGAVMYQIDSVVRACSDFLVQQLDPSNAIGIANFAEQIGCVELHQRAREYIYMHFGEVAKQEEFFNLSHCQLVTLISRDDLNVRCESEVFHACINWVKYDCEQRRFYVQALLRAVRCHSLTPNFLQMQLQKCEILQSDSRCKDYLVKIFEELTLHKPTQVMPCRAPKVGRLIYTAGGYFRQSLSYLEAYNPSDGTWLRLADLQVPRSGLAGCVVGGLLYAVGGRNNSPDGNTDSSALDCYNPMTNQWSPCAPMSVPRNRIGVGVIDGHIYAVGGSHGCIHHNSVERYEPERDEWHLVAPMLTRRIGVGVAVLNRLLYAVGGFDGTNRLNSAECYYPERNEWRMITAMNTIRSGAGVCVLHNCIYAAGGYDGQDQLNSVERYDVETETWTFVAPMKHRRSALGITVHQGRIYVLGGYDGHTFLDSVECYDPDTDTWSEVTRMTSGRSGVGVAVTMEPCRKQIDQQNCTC
EBNA-1 inh – EBNA-1 DNA-binding inhibitors, primary screen, biochemical, fluorescence polarization | 0.34% of 300,000 active | inhibition, % at 14.8 µM | AID 1950, 2009; in the data active means inhibition above about 28%
ZTA DNA inh – ZTA (EBV) inhibition in EBNA-1 counter-screen. 0.15% of 320,000 active. inhibition, % at 11 µM. ZTA-DNA binding, fluorescence polarization; in the data active means inhibition above about 33%
EBNA-1 confirm – EBNA-1 DNA-binding inhibitors, retest, confirmation, biochemical, fluorescence polarization, triplicate; inhibition, % at 14.8 µM; AID 2292, 2010; 35% of 830 active; Recombinant EBNA-1 DBD, Cy5-DNA fluorescence polarization; shares compounds with EBNA-1 inh;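 active means mean inhibition across replicates above a set limit taken from the earlier primary screen, cut at about 28% in these data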;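 further: plate controls were EBNA-1 protein with DMSO for no effect and wells lacking EBNA-1 for full effect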
ZTA counter trip – EBV Zta DNA binding inhibitors, counter-screen for EBNA-1 inhibitor project, biochemical, fluorescence polarization, triplicate; 830 tested, under 10 active; shares compounds with EBNA-1 inh; AID 2328, 2010; Zta-ZRE DNA binding, Cy5 fluorescence polarization; inhibition, % at 11.1 µM;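 active means mean inhibition over triplicates above a set limit taken from the primary EBNA-1 screen, cut at about 37% in these data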;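 further: purified full length Zta protein with Cy5 labeled ZRE DNA probe; 0% = Zta with DMSO and 100% = wells lacking Zta protein; inhibitors lower polarization by freeing the labeled DNA probe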
An asterisk follows results filed as active; nt = no result shown; + = active, no number. In the library only some 0.85% were active in any assay of this set; here they are far more common.

SMILES	eLon inh	LANA DNA inh	Keap1 Nrf2 FP	EBNA-1 inh	ZTA DNA inh	EBNA-1 confirm	ZTA counter trip
O=C(COC(=O)/C=C/c1ccccc1)Nc1cc(C(F)(F)F)ccc1N1CCOCC1	-4.0	0.8	5.2	54.8*	-10.5	74.8*	-8.3
N#Cc1cc2c(nc1SCC(=O)Nc1nccs1)CCCCC2	-5.2	0.9	-2.3	30.1*	-2.5	15.4	-6.8
CC(C)N(CCNC(=O)c1nn(Cc2ccccc2)c(=O)c2ccccc12)C(C)C	-3.7	-0.6	1.2	1.5	-19.4	nt	nt
COc1ccc(Cl)cc1C(=O)Nc1ccc(OCC(=O)N2CCOCC2)cc1	3.3	-0.2	-6.4	nt	nt	nt	nt
N#CCC(=N)N1CCN(c2ccccc2)CC1	-5.4	1.4	-0.4	3.9	2.0	nt	nt
CO/C([O-])=N/c1c[n+](-c2ccc(Cl)cc2)no1	-2.4	-1.7	1.3	39.4*	6.6	-5.6	-5.9
COc1ccc(N(C(=O)c2ccco2)C(C(=O)NC2CCCC2)c2cccs2)c(OC)c1 (centres undefined)	3.0	1.3	-6.4	54.6*	17.5	8.3	12.8
CCOC(=O)N/N=C(/C)c1ccc([N+](=O)[O-])o1	-0.8	-0.8	4.1	35.7*	-1.3	7.1	4.9
COc1ccc(Nc2nc(N(C)c3ccccc3)nc(N)c2[N+](=O)[O-])cc1	-2.1	0.0	-0.9	34.1*	13.7	40.3*	0.1
O=C1NC(=S)S/C1=C\c1coc2ccccc2c1=O	-75.5	-4.7	-7.5	-10.3	6.8	nt	nt
Cc1csc(NC(=O)COc2ccc3c(C)cc(=O)oc3c2)n1	-15.0	0.6	-0.9	44.4*	15.1	47.2*	10.4
Cc1ccc(CN(c2ccc(C(=O)NCc3ccc4c(c3)OCO4)cc2)S(C)(=O)=O)cc1	-4.1	-1.4	7.1	34.7*	2.1	13.6	-3.3
COC(=O)CCC(=O)OC1(C)C(=O)C=C2C=C(C3CC3)N(CCCCO)C=C2C1=O (centres undefined)	-19.6	-0.4	-2.7	2.8	-27.4	nt	nt
CCOc1cc(N2CCOCC2)c(OCC)cc1NC(=O)CN1CCSC1=O	-9.0	1.1	-0.2	nt	-10.6	nt	nt
CC(C)CN(C(=O)CSc1ccc2c(c1)OCCO2)c1c(N)n(CC(C)C)c(=O)[nH]c1=O	7.5	-0.9	-1.0	nt	6.6	nt	nt
CC(=O)Nc1cccc(Nc2cc(C)nn2C)c1	4.2	nt	nt	nt	nt	nt	nt
CN(C)S(=O)(=O)c1ccc2c(c1)nc(CCC(=O)NCCc1ccc(Cl)cc1)n2C	-14.9	2.8	-8.9	6.9	8.4	nt	nt
Nc1c(C(=O)NC2CC2)sc2nc3c(c(-c4ccco4)c12)CC/C3=C/c1ccco1	24.7	6.2	-6.8	45.9*	10.9	-1.8	14.7
COC(=O)C/C=C/N(Cc1ccccc1OC)S(=O)(=O)CCl	-13.7	2.2	-0.6	nt	nt	nt	nt
O=C(NCc1csc(-c2cccs2)n1)Nc1cccc(Cl)c1	3.5	1.8	-0.4	28.4*	8.0	22.9	4.1
CCCN(CC(=O)Nc1ccc(C(C)=O)cc1)CC(=O)Nc1ccccc1C	-5.2	1.4	-0.4	-0.1	-6.0	nt	nt
CC(=O)CCc1c(C)nc2ccc(C(=O)O)cc2c1Cl	15.1	1.0	-1.2	31.3*	7.7	-12.6	-22.0
O=C(c1cc(COc2ccc(F)cc2Cl)on1)N1CC2C[C@@H]3CC1C[C@H](C2)C3	7.8	-0.8	-1.8	-6.5	-3.5	nt	nt
S=c1nc[nH]c2c1[nH]c1ccc(Cl)cc12	-1.2	-0.4	-5.5	42.7*	11.9	22.2	0.1
Cc1ccc(S(=O)(=O)N2CCN(C(=S)NCCc3ccccc3)CC2)cc1	-3.1	2.6	2.2	65.4*	-2.8	11.4	-1.6
SMILES	eLon inh	LANA DNA inh	Keap1 Nrf2 FP	EBNA-1 inh	ZTA DNA inh	EBNA-1 confirm	ZTA counter trip
Cc1ccc(OCC(=O)NC(=S)Nc2cccc(NC(=O)c3ccccc3)c2)cc1	-3.0	0.0	-0.3	28.8*	14.3	16.7	-6.2
C=C1CCCC2OC(CC3=CC4/C(C)=C/CC(C)CC(/C=C(\C)C(O)C5CC(O)C(O)C(CCC(O)/C=C/C(C)=C/CCC6=NCCC(C3)C64C)O5)OC(=O)CC3OC(C(O)C1)C(O)C3O)CC(O)C2O (centres undefined)	-7.9	nt	nt	nt	nt	nt	nt
O=C(COC(=O)CCNS(=O)(=O)c1ccccc1)Nc1ccc(OC(F)F)cc1	4.2	-1.9	0.7	nt	3.5	nt	nt
COc1cc(/C=C2\SC(=O)N(CC(=O)Nc3ccccc3F)C2=O)cc(Cl)c1O	-113.1	-0.4	0.2	-0.2	3.2	nt	nt
Cc1ccc(S(=O)(=O)NNC(=S)Nc2ccc(Cl)cc2)cc1	-2.2	-1.1	-5.8	-8.3	8.3	nt	nt
COc1ccc(S(=O)(=O)N2CCN(C(=O)c3ccco3)CC2)cc1C(C)(C)C	-3.4	0.4	-5.4	-12.4	4.5	nt	nt
Cc1ccc(NC(=O)CSc2ccc(-c3ccccn3)nn2)cc1F	0.7	-0.8	1.9	36.2*	1.0	52.7*	6.9
O=C(Nc1cccc(S(=O)(=O)N2CCCCC2)c1)C1CC1	2.5	-0.5	-1.5	nt	-15.4	nt	nt
CC(C)Cn1c(N)c(C(=O)COC(=O)c2ccc3c(c2)OCCO3)c(=O)n(C)c1=O	-5.7	-1.1	1.7	28.5*	-2.0	31.9*	4.6
Cc1ccc(-n2c(SCC(=O)Nc3nccs3)nc3c(c2=O)SCC3)cc1	-5.7	1.5	-1.7	39.1*	23.1	38.4*	-3.1
CCC(=O)Nc1ccc(Cl)c(NC(=S)NC(=O)c2cc3ccccc3o2)c1	0.1	-0.4	-1.7	38.8*	-3.2	17.6	2.8
O=c1cc(-c2ccc(O)c(-c3c(O)cc(O)c4c(=O)cc(-c5ccc(O)cc5)oc34)c2)oc2cc(O)cc(O)c12	2.1	0.6	-4.4	33.6*	2.5	29.2*	19.9
CCN(CC(=O)NCc1cccs1)C(=O)c1ccc(-c2ccc(F)cc2)o1	-1.1	0.6	-24.4	nt	nt	nt	nt
Cc1noc(C)c1S(=O)(=O)N(C)C[C@H]1OCc2cnnn2CCCC(=O)N([C@H](C)CO)C[C@@H]1C	-6.3	nt	nt	nt	nt	nt	nt
CCOc1cc(C(=O)N=c2sccn2C)cc(Br)c1OC	-1.9	-2.8	-2.4	6.2	-4.4	nt	nt
Cc1cc(CSc2ccccc2)ccc1NC(=O)c1cccc([N+](=O)[O-])c1	-3.7	-0.9	-0.2	28.4*	5.4	13.2	15.0
COCCN(Cc1cc2cc(C)cc(C)c2nc1Cl)C(=O)Nc1ccccc1	-9.4	1.7	2.0	56.2*	-12.2	-8.5	3.0
COc1ccccc1/C=C1\SC(=S)N(CCC(=O)Nc2ccc(C(=O)O)c(O)c2)C1=O	-1.0	10.0	-2.0	19.2	12.3	nt	nt
CC(C)(C)c1ccc(S(=O)(=O)NCC(=O)Nc2ccc(-c3nc4ccccc4s3)cc2)cc1	-1.8	1.0	-3.6	4.3	21.8	nt	nt
Cc1cccc(C(=O)Oc2ccccc2/C=N/Nc2ccc([N+](=O)[O-])cc2)c1	-3.0	0.6	-4.7	34.4*	4.5	40.9*	0.5
Cc1ccccc1OCc1nc(-c2ccc(NC(=O)c3ccc4c(c3)OCO4)cc2)no1	-3.3	-0.1	-1.4	28.8*	4.4	39.0*	25.1
